UBC13 polyUb = inhibitors of human UBC13 polyubiquitin chain formation. TR-FRET. 0.47% of 330,000 active. AID 485273. inhibition, % at 20 µM. P61088; in the data active = inhibition above about 45%, passing the limit was not always enough
MEKK2mut PB1 HTS = signal of MEK5 binding to mutant human MEKK2 PB1 domain | bead flow cytometry, Alexa488-MEK5 binding to MEKK2 mutant | percent response, % at 10 µM | 0.35% of 290,000 active | AID 1530; in the data active = percent response above about 24%, passing the limit was not always enough
MEKK2wt PB1 HTS = raises or lowers MEK5 binding to wildtype human MEKK2 PB1 domain. bead flow cytometry, Alexa488-MEK5 binding to MEKK2 WT; actives lie on both sides. binding response (% of control), % at 10 µM. 1.1% of 290,000 active. AID 1531; in the data active = binding response below about 67% or above about 130%
PREPL inh = inhibits the human prolyl oligopeptidase-like enzyme; Q4J6C6; recombinant PREPL, fluorescence polarization activity-based probe; inhibition, % at 5.96 µM; 0.68% of 320,000 active; AID 2751;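 note: 0% = enzyme with DMSO and 100% = wells lacking enzyme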
MEKK3 PB1 HTS = modulators (inhibitors or enhancers) of MEK5 binding to human MEKK3 PB1 domain. Q99759. bead-based flow cytometry, Alexa488-MEK5 binding to MEKK3; actives lie on both sides; 0 = blocked by unlabeled MEK5, 100 = vehicle. binding response (% of control), % at 10 µM. 1.4% of 290,000 active. AID 1529;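 active = binding response more than 3 SD above or below the average of its plate-row segment, actives on both sides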;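 note: Alexa488 bead fluorescence after subtracting the streptavidin-only scavenger bead signal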
Target sequence (Q99759 whole entry, looked up, the tested form may be a part): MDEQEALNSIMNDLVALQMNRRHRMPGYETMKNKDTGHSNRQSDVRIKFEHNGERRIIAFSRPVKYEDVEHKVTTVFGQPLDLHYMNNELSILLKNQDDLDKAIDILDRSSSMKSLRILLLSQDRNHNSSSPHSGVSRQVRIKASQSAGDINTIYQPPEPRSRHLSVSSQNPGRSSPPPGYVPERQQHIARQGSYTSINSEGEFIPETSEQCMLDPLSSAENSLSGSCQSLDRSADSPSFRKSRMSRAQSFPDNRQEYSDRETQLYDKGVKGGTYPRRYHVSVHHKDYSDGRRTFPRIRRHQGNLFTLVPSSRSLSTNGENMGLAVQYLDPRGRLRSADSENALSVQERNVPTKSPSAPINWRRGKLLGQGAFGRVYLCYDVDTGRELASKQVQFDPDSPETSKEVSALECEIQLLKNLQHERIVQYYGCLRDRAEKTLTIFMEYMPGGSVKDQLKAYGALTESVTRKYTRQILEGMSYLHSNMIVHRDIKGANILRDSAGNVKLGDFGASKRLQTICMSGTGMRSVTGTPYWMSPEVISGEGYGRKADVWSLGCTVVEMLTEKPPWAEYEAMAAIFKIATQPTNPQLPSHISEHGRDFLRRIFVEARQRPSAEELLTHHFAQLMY
ATG4B inhibitor = blocks human ATG4B protease cleavage of LC3 substrate; inhibition, % at 8.33 µM; 0.51% of 340,000 active; ATG4B cleavage of LC3-PLA2, NBD-HPC fluorescence, 1 h; AID 504462; in the data active = inhibition above about 40%
PREPL confirm = human PREPL inhibition, confirmation | inhibition, % at 5.96 µM | recombinant PREPL, fluorescence polarization activity probe | shares compounds with PREPL inh | 67% of 2,000 active;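 note: 0% = protein with DMSO and 100% = wells lacking protein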
* = called active by the depositor; nt = not tested or not shown. Rows were chosen to be rich in hits. Some 3.1% of all compounds tested hit in one or more screens of this group. Cut-off read from the data, not from the text of the source, unless noted: active = inhibition above about 43%; inactive = the rest.

SMILES	UBC13 polyUb	MEKK2mut PB1 HTS	MEKK2wt PB1 HTS	PREPL inh	MEKK3 PB1 HTS	ATG4B inhibitor	PREPL confirm
CCOc1cc(/C=N/N=C2/NC(=O)C(CC(=O)O)S2)ccc1OCc1ccc(Cl)cc1Cl (stereo not given)	-24	-2	97	49*	99	16	64*
Cc1ccc2c(CC(=O)Nc3ccc(N4CCN(C)CC4)cc3C)coc2c1	9	10	116	61*	98	3	60*
CCCC1CCC(c2ccc(OCC)cc2)=CC1=O (stereo not given)	3	2	101	nt	100	-2	nt
COc1cc(NC(=O)c2ccccc2Cl)ccc1NC(=O)c1cccs1	9	-1	99	4	99	5	nt
COc1ccc(NC(=O)CN(C)C(=O)c2cc(C)on2)cc1	4	nt	nt	7	nt	6	nt
CCN(CC)CCCN1C=C2C(=O)C(C)(OC(=O)C3CCCC3)C(=O)C=C2C=C1c1ccsc1 (stereo not given)	-90	1	93	43*	91	-10	25
COc1cccc2sc(Nc3nc(-c4ccccn4)cs3)nc12	-1	-1	99	50*	103	nt	46*
CCN1CCN(c2ccc(NC(=O)COc3ccccc3Cl)cc2)CC1	6	5	109	47*	102	-6	40
Cc1cc(S(=O)(=O)N2CCOCC2)c(C)s1	2	5	100	-8	100	2	nt
Cc1cc(N2CCN(C)CC2)nc2ccc(NC(=O)CCC(=O)N3CCN(c4ccc([N+](=O)[O-])cc4)CC3)cc12	-15	13	120	66*	104	-12	60*
CCOC(=O)c1c(C)[nH]c(C(=O)COc2ccc3ccc(=O)oc3c2)c1C	5	nt	nt	7	nt	-27	nt
CC1CC(C)CN(C(=O)COC(=O)c2ccc3c(c2)OCO3)C1 (stereo not given)	-2	nt	nt	7	nt	12	nt
O=C(NNC(=O)c1ccccc1F)c1cccc(-n2cccc2)c1	3	nt	nt	5	nt	-5	nt
O=C(N/N=C1\C/C(=N\NC(=O)c2ccncc2)c2ccccc21)c1ccncc1	-98	-5	97	46*	98	-12	10
O=C(NC1CC1)C1=C[C@@H](c2ccc(C(F)(F)F)cc2)C[C@@H](OCc2ccc(CO)cc2)O1	6	1	104	47*	105	-11	42
O=C(c1ccccc1)c1ccc2nc(-c3ccco3)c(-c3ccco3)nc2c1	32	-11	68	62*	90	25	51*
CN(C)S(=O)(=O)N1CCC(Oc2cccc(C(=O)N3CCCCCCC3)c2)CC1	-8	-4	102	-2	101	-5	nt
O=C(CN1CCCC1)Nc1c(Cl)cccc1Cl	-2	7	110	5	106	1	nt
C#CCOCCOCCOCCNc1nc(N2CCN(C(=O)CCCCCCCCCCNC(=O)Cn3cc(C[C@@H](C)O)nn3)CC2)nc(N2CCN(C(=O)CCCCCCCCCCNC(=O)[C@H](CO)n3cc(CCCSC)nn3)CC2)n1	17	nt	nt	6	nt	-43	nt
COc1cccc(NC(=O)c2cccc(C(=O)Nc3cccc(OC)c3)c2)c1	2	5	106	9	102	-4	nt
O=Cc1ccccc1OCCOc1ccc([N+](=O)[O-])cc1	-12	-10	85	43*	102	13	40
COc1ccc([N+](=O)[O-])cc1NC(=O)COC(C)=O	-1	-1	100	1	104	6	nt
Nc1c(C(=O)NCc2ccc(F)cc2)c2nc3ccccc3nc2n1CCCN1CCOCC1	19	7	131	61*	101	-14	46*
O=Cc1cc(N=Nc2cccc(C(=O)O)c2)ccc1O	-31	-3	92	9	89	7	nt
COc1cccc(CNC(=O)c2ccc(CS(=O)c3ccccc3)o2)c1 (stereo not given)	-3	-1	103	-4	101	3	nt
SMILES	UBC13 polyUb	MEKK2mut PB1 HTS	MEKK2wt PB1 HTS	PREPL inh	MEKK3 PB1 HTS	ATG4B inhibitor	PREPL confirm
Cn1cnc(C(=O)N2CCN(c3ccccc3)CC2)c1C(=O)N1CCN(c2ccccc2)CC1	5	nt	nt	45*	nt	1	40
COc1ccc(-c2nc(-c3ccc(NC(=O)c4ccc(Br)o4)cc3)no2)cc1OC	-1	-2	99	-11	101	0	nt
O=C(NCCc1c[nH]c2ccccc12)OCCCCOC(=O)NCCc1c[nH]c2ccccc12	45	nt	nt	61*	nt	-18	30
O=C(COC(=O)c1ccc2c(c1)OCCO2)Nc1cccc(S(=O)(=O)N2CCOCC2)c1	-5	0	109	72*	123	-6	8
COc1cccc(NC(=O)c2ccccc2Oc2ccccc2)c1	11	3	104	-5	102	-2	nt
O=C(N/N=C1\CC(c2ccccc2)Oc2ccccc21)c1cccnc1 (stereo not given)	-10	-4	92	-9	100	-6	nt
CC1CCCCC12NC(=O)N(CC(=O)N1CCN(C(=O)c3cccs3)CC1)C2=O (stereo not given)	6	nt	nt	1	nt	-2	nt
O=C(C[C@@H]1C/C=C\C[C@@H](Cc2ccc(F)cc2)C(=O)OC[C@H]2CCCN2C1=O)N[C@H](CO)Cc1ccccc1	2	nt	nt	45*	nt	-9	47*
O=S(=O)(Nc1ccc(N2CCCCC2)cc1)c1ccccc1F	4	4	100	17	101	-6	nt
COCc1nnc(NC(=O)C2CC(=O)N(C3CCCC3)C2)s1 (stereo not given)	0	1	101	3	103	3	nt
Cc1nc2ccccc2c(=O)n1NC(=O)c1ccc(C(C)(C)C)cc1	39	3	99	-7	104	2	nt
CCn1c(=S)[nH]c2cc(C(=O)O)ccc21	5	-9	93	1	102	nt	nt
COc1ccc2cc1Oc1ccc(cc1)C[C@H]1c3cc(c(OC)cc3CCN1C)Oc1c(OC)c(OC)cc3c1[C@H](C2)N(C)CC3	27	14	117	61*	116	-5	60*
O=C(COc1ccccc1Cl)Nc1ccc(N2CCN(C(=O)c3ccccc3)CC2)cc1	2	-5	97	64*	97	-5	62*
c1ccc(Cn2nnc3ccccc32)cc1	-3	10	111	-6	107	-5	nt
COC(=O)[C@@]12CCCCN1[C@H](c1ccc(-c3ccc(F)cc3)cc1)[C@@H]1C(=O)N(C)C(=O)[C@@H]12	-4	nt	nt	54*	nt	-15	44*
COc1ccc(-c2[nH]nc3c2C(c2ccsc2)C(C#N)=C(N)O3)cc1 (stereo not given)	4	-1	101	89*	98	-14	-15
Cc1cccc(OCC(=O)Nc2ccc(N3CCN(C(=O)c4ccccc4)CC3)cc2)c1	5	-1	100	55*	120	-6	58*
